Here are results for 20 compounds from PubChem BioAssay.

Experiment [1] is described as follows: antimalarial activity against Dd2 strain (AID 2302;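 active = growth inhibition above 50% at the single 2 µM test dose, taken to imply half-maximal potency below 2 µM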;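 note: 0% = DMSO untreated growth and 100% = chloroquine plus artemisinin killed control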). The note with it: P. falciparum Dd2 in RBCs, LDH growth readout, 72 h; at 2 µM; stronger effect = higher value.
The nature of experiment [2]: human hepatoma cell viability loss – ATP luminescence, cytotoxicity control for P. falciparum antimalarial project, primary screen (AID 2303;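 active = inhibition above 50%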;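 note: 0% = DMSO wells and 100% = digitonin-killed cells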). The note with it: HepG2 viability, 24-48 h, at 10 µM, stronger effect = higher value.
Experiment [3] addresses L-lactate dehydrogenase (Plasmodium falciparum (isolate CDC / Honduras)) (UniProt Q27743). The experiment can be described thus: PfLDH activity inhibition – cell lysate, 3D7 strain, counter-screen for P. falciparum growth inhibition project (AID 2304).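 Note: 0% = vehicle and 100% = reference inhibitor.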 The settings on record: P. falciparum 3D7 crude extract, LDH APAD/NBT absorbance; at 2 µM; stronger effect = higher value.
The nature of experiment [4]: inhibition of 3D7 malaria parasite growth – strain 3D7 (AID 2306).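 Note: 0% = DMSO wells and 100% = chloroquine plus artemisinin control wells.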 The note with it: P. falciparum 3D7 erythrocytic growth, LDH absorbance, 72 h; at 2 µM; stronger effect = higher value.
Experiment [5] concerns the target Calcium-dependent protein kinase 1 (Plasmodium falciparum (isolate 3D7)) (UniProt P62344). The experiment can be described thus: PfCDPK1 kinase inhibitors, biochemical, TCAMS library (AID 1159585; cut-off not given, nearly all actives have IC50 up to about 0.98 µM;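 note: inhibitors leave more ATP so luminescence rises with inhibition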). The note with it: recombinant PfCDPK1, Kinase-Glo ATP depletion luminescence. For orientation: Kinase-Glo reads ATP consumption through a luciferase reaction.
Experiment [6] addresses Plasmodium falciparum protein kinase 6 (PK6, PF3D7_1337100) (UniProt Q8IDW1). Nature of the experiment: PfPK6 kinase inhibitors, biochemical, TCAMS library (AID 1159586). The settings on record: recombinant PfPK6, Kinase-Glo ATP depletion luminescence.
Experiment [7] addresses Protein kinase 7 (PK7), Plasmodium falciparum 3D7 (PF3D7_0213400) (UniProt Q7YTF7). Nature of the experiment: inhibition of Plasmodium PK7 catalytic activity – biochemical, TCAMS antimalarial set, Kinase-Glo luminescence (AID 1159587). The note with it: recombinant PfPK7, Kinase-Glo ATP depletion luminescence.
Experiment [8] deals with Calcium-dependent protein kinase 4 (Plasmodium falciparum (isolate 3D7)) (UniProt Q8IBS5). Nature of the experiment: PfCDPK4 kinase inhibitors, biochemical, TCAMS library (AID 1159588; cut-off not given, nearly all actives have IC50 up to about 0.91 µM). The settings on record: recombinant PfCDPK4, Kinase-Glo ATP depletion luminescence.
Calcium-dependent protein kinase 4 (Plasmodium falciparum (isolate 3D7)), sequence (Q8IBS5 whole entry, looked up): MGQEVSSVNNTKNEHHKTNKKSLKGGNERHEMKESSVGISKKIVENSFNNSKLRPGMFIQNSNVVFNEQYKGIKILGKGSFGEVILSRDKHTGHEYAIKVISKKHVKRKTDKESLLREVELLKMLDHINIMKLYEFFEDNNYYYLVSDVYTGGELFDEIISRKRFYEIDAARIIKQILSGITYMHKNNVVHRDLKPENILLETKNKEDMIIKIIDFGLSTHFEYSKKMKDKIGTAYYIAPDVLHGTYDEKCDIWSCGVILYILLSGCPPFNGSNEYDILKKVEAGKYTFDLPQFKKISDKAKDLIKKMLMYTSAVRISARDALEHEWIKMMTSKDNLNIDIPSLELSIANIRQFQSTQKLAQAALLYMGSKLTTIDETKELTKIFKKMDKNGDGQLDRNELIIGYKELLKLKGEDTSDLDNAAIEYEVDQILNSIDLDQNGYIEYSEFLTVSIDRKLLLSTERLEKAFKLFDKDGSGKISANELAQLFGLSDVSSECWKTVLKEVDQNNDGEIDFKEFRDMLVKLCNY

Unmarked numbers belong to inactive results. For some of these results: Measured potencies and affinities stand elsewhere. The source made the active and inactive calls. Unless noted, the rule behind the calls is not given here.

Protein kinase 7 (PK7), Plasmodium falciparum 3D7 (PF3D7_0213400), sequence (Q7YTF7 1-343): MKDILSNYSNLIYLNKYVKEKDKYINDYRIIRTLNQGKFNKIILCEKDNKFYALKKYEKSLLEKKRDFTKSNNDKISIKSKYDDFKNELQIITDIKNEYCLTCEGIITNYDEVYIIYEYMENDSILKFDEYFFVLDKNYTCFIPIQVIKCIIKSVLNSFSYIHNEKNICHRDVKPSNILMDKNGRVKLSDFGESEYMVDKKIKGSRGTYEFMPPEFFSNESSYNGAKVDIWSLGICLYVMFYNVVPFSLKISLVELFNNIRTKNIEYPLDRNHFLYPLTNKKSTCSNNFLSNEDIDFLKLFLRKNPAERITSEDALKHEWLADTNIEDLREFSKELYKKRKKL
Plasmodium falciparum protein kinase 6 (PK6, PF3D7_1337100), sequence (Q8IDW1 1-305): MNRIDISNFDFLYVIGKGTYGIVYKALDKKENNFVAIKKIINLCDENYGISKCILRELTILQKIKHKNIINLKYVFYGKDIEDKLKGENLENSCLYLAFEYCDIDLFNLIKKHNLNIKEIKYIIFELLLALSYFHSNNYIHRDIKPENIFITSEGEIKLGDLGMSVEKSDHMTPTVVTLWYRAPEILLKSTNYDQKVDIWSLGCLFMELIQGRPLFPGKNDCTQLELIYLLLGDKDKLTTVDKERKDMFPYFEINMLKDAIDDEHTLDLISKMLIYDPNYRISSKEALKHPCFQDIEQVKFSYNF
Calcium-dependent protein kinase 1 (Plasmodium falciparum (isolate 3D7)), sequence (P62344 whole entry, looked up): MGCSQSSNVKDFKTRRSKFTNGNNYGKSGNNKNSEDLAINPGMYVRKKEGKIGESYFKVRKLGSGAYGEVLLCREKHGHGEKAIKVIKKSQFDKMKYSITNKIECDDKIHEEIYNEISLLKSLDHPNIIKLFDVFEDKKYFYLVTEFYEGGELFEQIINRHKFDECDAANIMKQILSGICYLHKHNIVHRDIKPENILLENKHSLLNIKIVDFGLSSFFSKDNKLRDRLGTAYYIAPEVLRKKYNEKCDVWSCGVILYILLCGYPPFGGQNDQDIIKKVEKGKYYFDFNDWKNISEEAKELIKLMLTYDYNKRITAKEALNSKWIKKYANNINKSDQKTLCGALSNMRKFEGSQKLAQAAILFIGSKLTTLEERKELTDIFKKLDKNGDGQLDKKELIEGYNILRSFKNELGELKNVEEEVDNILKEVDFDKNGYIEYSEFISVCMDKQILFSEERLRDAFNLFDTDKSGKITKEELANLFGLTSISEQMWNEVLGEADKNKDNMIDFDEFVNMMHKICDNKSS
L-lactate dehydrogenase (Plasmodium falciparum (isolate CDC / Honduras)), sequence (Q27743 whole entry, looked up): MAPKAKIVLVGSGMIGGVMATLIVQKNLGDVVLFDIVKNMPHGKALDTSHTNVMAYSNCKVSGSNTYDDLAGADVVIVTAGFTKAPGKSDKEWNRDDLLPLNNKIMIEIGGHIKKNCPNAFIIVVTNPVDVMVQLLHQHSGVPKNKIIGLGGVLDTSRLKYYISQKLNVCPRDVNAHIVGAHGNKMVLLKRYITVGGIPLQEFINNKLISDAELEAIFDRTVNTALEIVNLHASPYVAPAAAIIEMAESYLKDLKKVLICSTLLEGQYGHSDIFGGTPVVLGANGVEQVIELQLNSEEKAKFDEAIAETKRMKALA

By inhibition is commonly meant the drop in the measured response relative to a control, in per cent. With `Cc1cccc(-c2ccc(NC(=O)C3CCN(Cc4cccc(O)c4)CC3)cc2)c1`, the values for the growth inhibition in experiment [1] and in experiment [4] were 64% (active) and 92% (active), respectively. In addition, the inhibition was 21% in experiment [2] and 0% in experiment [3]. In addition, the outcome in experiment [5], in experiment [6], in experiment [7] and in experiment [8] was inactive.
For `CCN(CC)CCN(Cc1ccc(-c2ccc(Cl)cc2)cc1)C(=O)Cn1c(CCc2cccc(F)c2F)nc(=O)c2ccccc21`, the values for the growth inhibition in experiment [1] and in experiment [4] were 75% (active) and 101% (active), respectively. Also, the inhibition in experiment [2] was 45%; in experiment [3] it was -4%. Moreover, the outcome in experiment [5], in experiment [6], in experiment [7] and in experiment [8] was inactive.
With `CCCCCc1cnc2nc(N)nc(N)c2c1`, the growth inhibition in experiment [1] is 6%; in experiment [4] it was 82% (active). Moreover, the results for the inhibition in experiment [2] and in experiment [3] were 72% (active) and -1%, respectively. For the same compound, the result in experiment [5], in experiment [6], in experiment [7] and in experiment [8] was inactive.
Regarding `CC(Nc1ccc2c(c1)CCC2)C(=O)Nc1cc(C(F)(F)F)ccc1N1CCOCC1` (stereo not given), the growth inhibition in experiment [1] and in experiment [4] was 100% (active) each time. Also, the inhibition in experiment [2] is -3%; in experiment [3], -1%. Besides, the outcome in experiment [5], in experiment [6], in experiment [7] and in experiment [8] was inactive.
`OCCCCCCNc1ccnc2[nH]c3ccc(I)cc3c12`: the results for the growth inhibition in experiment [1] and in experiment [4] were 61% (active) and 100% (active), respectively. Besides, the inhibition in experiment [2] is 27%; in experiment [3], -4%. The result in experiment [5], in experiment [6], in experiment [7] and in experiment [8] was inactive.
For the compound `O=C(NC1CC1)c1cnc(N2CCN(Cc3c(F)cccc3Cl)CC2)c(Cl)c1`, the growth inhibition in experiment [1] and in experiment [4] was 93% (active) in each case. In addition, the inhibition was 0% in experiment [2] and -2% in experiment [3]. Further, the result in experiment [5], in experiment [6], in experiment [7] and in experiment [8] was inactive.
For `Cn1c(Nc2cc(C(C)(C)C)on2)nc2cc(Nc3ccnc(Nc4cccc(S(=O)(=O)N5CCOCC5)c4)n3)ccc21`, the growth inhibition is 96% (active) in experiment [1] and 101% (active) in experiment [4]. Besides, the inhibition in experiment [2] was 32%; in experiment [3] it was 5%. Further, the outcome in experiment [5], in experiment [6], in experiment [7] and in experiment [8] was inactive.
Turning to `CCOc1ccc(-c2nonc2NC(=O)CC(C)C)cc1OCC`, the growth inhibition in experiment [1] is 37%; in experiment [4], 92% (active). For the same compound, the figures for the inhibition in experiment [2] and in experiment [3] were -1% and 6%, respectively. Moreover, the outcome in experiment [5], in experiment [6], in experiment [7] and in experiment [8] was inactive.
As to `O=C(/C=C/c1ccc(C(F)(F)F)cc1)NCCCCCN1CCCN(C(=O)Nc2ccc(Cl)c(Cl)c2)CC1`, the growth inhibition in experiment [1] is 17%; in experiment [4], 100% (active). Moreover, the figures for the inhibition in experiment [2] and in experiment [3] were 89% (active) and 0%, respectively. For the same compound, the outcome in experiment [5], in experiment [6], in experiment [7] and in experiment [8] was inactive.
Regarding `CCOc1ncccc1CN1CCC(N2CCc3cc(NC(=O)c4cc(C)on4)ccc32)C1` (stereo not given), the growth inhibition was 96% (active) in experiment [1] and 89% (active) in experiment [4]. The inhibition is -3% in experiment [2] and -1% in experiment [3]. In addition, the result in experiment [5], in experiment [6], in experiment [7] and in experiment [8] was inactive.
As to `COCn1ccc2c3c(N)nc(N)nc3ccc21`, the growth inhibition in experiment [1] is 1%; in experiment [4], 88% (active). Further, the inhibition was 63% (active) in experiment [2] and 6% in experiment [3]. For the same compound, the result in experiment [5], in experiment [6], in experiment [7] and in experiment [8] was inactive.
In the case of `O=S(=O)(NCCN1CCCC1)c1cccc(-c2cccc(CNCc3ccccc3)c2)c1`, the figures for the growth inhibition in experiment [1] and in experiment [4] were 73% (active) and 97% (active), respectively. Moreover, the inhibition was 32% in experiment [2] and -7% in experiment [3]. Moreover, the outcome in experiment [5], in experiment [6], in experiment [7] and in experiment [8] was inactive.
As to `CCN(CC)C(=NCCCCCCN=C(/N=C(\N)Nc1ccc(Cl)c(Cl)c1)N(CC)CC)/N=C(\N)Nc1ccc(Cl)c(Cl)c1`, the growth inhibition in experiment [1] is 90% (active); in experiment [4] it was 94% (active). In addition, the inhibition in experiment [2] was 1%; in experiment [3] it was -3%. Besides, the outcome in experiment [5], in experiment [6], in experiment [7] and in experiment [8] was inactive.
On to `Cc1cc(N2CCCC2)nc(Nc2ccc(NC(=O)c3ccc(Br)o3)cc2)n1`, for which the growth inhibition was 57% (active) in experiment [1] and 99% (active) in experiment [4]. Besides, the inhibition in experiment [2] was 17%; in experiment [3], 0%. Besides, the outcome in experiment [5], in experiment [6], in experiment [7] and in experiment [8] was inactive.
Take `O=C(NC1CCN(Cc2ccccc2)CC1)c1ccc(-c2nc3cc(Cl)c(F)cc3[nH]2)s1`: the figures for the growth inhibition in experiment [1] and in experiment [4] were 99% (active) and 101% (active), respectively. Moreover, the figures for the inhibition in experiment [2] and in experiment [3] were 28% and 3%, respectively. The outcome in experiment [5], in experiment [6], in experiment [7] and in experiment [8] was inactive.
In the case of `COc1cc(Cc2cnc(N)nc2N)cc(OCCCCC2NC(=O)NC2=O)c1OC` (stereo not given), the growth inhibition in experiment [1] is -1%; in experiment [4], 94% (active). Moreover, the inhibition in experiment [2] is 2%; in experiment [3], -3%. Moreover, the outcome in experiment [5], in experiment [6], in experiment [7] and in experiment [8] was inactive.
In the case of `CCc1ccc(NC(=O)c2ccc(CN3CCCN(Cc4cccc(Cl)c4)CC3)cc2)cc1`, the growth inhibition in experiment [1] was 2%; in experiment [4], 84% (active). The figures for the inhibition in experiment [2] and in experiment [3] were 50% (active) and 5%, respectively. For the same compound, the outcome in experiment [5], in experiment [6], in experiment [7] and in experiment [8] was inactive.
As for `COc1ccc(-c2cccc(CNC3CCN(CC4Cn5c(=O)ccc6ccc(F)c4c65)CC3)c2)cc1` (stereo not given), the growth inhibition in experiment [1] is 74% (active); in experiment [4], 101% (active). In addition, the inhibition in experiment [2] is 22%; in experiment [3], 0%. The outcome in experiment [5], in experiment [6], in experiment [7] and in experiment [8] was inactive.
On to `O=C(CCc1nc2c(cnn2-c2ccccc2)c(=O)[nH]1)NC1CCSc2ccccc21` (stereo not given), for which the growth inhibition in experiment [1] was 52% (active); in experiment [4] it was 95% (active). In addition, the inhibition was 10% in experiment [2] and -2% in experiment [3]. Also, the outcome in experiment [5], in experiment [6], in experiment [7] and in experiment [8] was inactive.
For the compound `CC(=O)Nc1nc(C(=O)Nc2cccc(-c3ccc4c(cnn4CC4CC4)c3)c2)cs1`, the growth inhibition in experiment [1] was 67% (active); in experiment [4], 95% (active). Further, the inhibition in experiment [2] was 16%; in experiment [3], 2%. Further, the outcome in experiment [5], in experiment [6], in experiment [7] and in experiment [8] was inactive.
